Experiment [1] has as its system PRMT1 (protein arginine N-methyltransferase 1). Briefly: small molecules binding arginine methyltransferase PRMT1 – biochemical, small-molecule microarray, 635 nm fluorescence, primary screen (AID 1088).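 Note: binding of Prmt1 protein to compounds spotted on small-molecule microarray slides.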 The settings on record: higher = more signal.
A short description of experiment [2]: growth effects on S. cerevisiae YJM789 – YJM789 clinical isolate, OD600, 24 h, basal, primary screen (AID 1089).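 Note: growth of clinical yeast isolate S. cerevisiae YJM 789 seeded 1000 cells per well; test concentration not given here.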 The settings on record: higher = more signal, called active from +8 up or from −8 down.
Experiment [3] can be described thus: S. pombe growth modifiers, basal conditions – strain 972, OD600, 24 h, no modulator, primary screen (AID 1090).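 Note: basal condition with compound alone and no growth modifier present; test concentration not given here.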 The settings on record: S. pombe 972 growth, higher = more signal, called active from +8 up or from −8 down.
Experiment [4] can be described thus: budding yeast growth modifiers under rapamycin – strain BY4716, OD600, 96 h, primary screen (AID 1091). Note: test concentration not given here. The following applies: S. cerevisiae BY4716 + rapamycin, higher = more signal, called active from +8 up or from −8 down.
The target of experiment [5] is Torsin-1A-interacting protein 2 (Homo sapiens) (UniProt Q8NFQ8). Briefly: small molecules binding lysate-expressed LULL1 – cell lysate, human LULL1 lysate, 635/667 nm fluorescence, primary screen (AID 1092).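 Note: probe is lysate of COS7 cells overexpressing human LULL1; score merges per-feature 667 nm fluorescence with signal-to-noise.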 The following applies: small-molecule microarray, hLULL1 lysate binding, 635 nm fluorescence; higher = more signal.
Torsin-1A-interacting protein 2 (Homo sapiens), sequence (Q8NFQ8 whole entry, looked up): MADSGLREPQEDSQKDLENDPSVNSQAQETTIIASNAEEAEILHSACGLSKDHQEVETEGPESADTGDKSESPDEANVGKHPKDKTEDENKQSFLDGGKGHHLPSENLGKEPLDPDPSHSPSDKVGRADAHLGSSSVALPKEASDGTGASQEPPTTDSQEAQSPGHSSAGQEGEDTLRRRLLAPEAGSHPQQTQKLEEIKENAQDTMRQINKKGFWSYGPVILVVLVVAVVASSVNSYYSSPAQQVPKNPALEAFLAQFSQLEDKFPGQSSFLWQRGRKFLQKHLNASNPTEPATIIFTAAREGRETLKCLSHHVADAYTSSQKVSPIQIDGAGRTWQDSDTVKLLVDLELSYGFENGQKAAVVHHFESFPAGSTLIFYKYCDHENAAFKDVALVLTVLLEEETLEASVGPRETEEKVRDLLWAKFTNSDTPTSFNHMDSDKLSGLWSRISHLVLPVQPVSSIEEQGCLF
Experiment [6] can be described thus: optical density change of DRC41 E. coli – strain DRC41, OD650, 24 h, E. coli filamentation project, primary screen (AID 1093).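 Note: MC1000 strain lacking acrAB efflux and sulA so SOS filamentation is blocked; test concentration not given here.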 The following applies: E. coli DRC41 growth, higher = more signal, called active from +8 up or from −8 down.
The nature of experiment [7]: probe aLefty2 binding to arrayed compounds – biochemical, biotinylated probe, 635/667 nm fluorescence, primary screen (AID 1094).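 Note: score merges spot fluorescence near 667 nm with spot signal-to-noise ratio.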 The following applies: small-molecule microarray, higher = more signal.
The subject of experiment [8] is Noggin (protein binding on small-molecule microarray). Briefly: small molecules binding Noggin protein – biochemical, 635/667 nm fluorescence, primary screen (AID 1095).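 Note: score merges 667 nm feature fluorescence with signal to noise over triplicate slides.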 The following applies: 635 nm fluorescence, higher = more signal.
Experiment [9] deals with Neurogenic locus notch homolog protein 3 (Homo sapiens) (UniProt Q9UM47). As to the kind of experiment: small molecules binding NOTCH3 protein – biochemical, 635/667 nm fluorescence, primary screen (AID 1096). The settings on record: small-molecule microarray, 635 nm fluorescence, higher = more signal.
Neurogenic locus notch homolog protein 3 (Homo sapiens), sequence (Q9UM47 whole entry, looked up): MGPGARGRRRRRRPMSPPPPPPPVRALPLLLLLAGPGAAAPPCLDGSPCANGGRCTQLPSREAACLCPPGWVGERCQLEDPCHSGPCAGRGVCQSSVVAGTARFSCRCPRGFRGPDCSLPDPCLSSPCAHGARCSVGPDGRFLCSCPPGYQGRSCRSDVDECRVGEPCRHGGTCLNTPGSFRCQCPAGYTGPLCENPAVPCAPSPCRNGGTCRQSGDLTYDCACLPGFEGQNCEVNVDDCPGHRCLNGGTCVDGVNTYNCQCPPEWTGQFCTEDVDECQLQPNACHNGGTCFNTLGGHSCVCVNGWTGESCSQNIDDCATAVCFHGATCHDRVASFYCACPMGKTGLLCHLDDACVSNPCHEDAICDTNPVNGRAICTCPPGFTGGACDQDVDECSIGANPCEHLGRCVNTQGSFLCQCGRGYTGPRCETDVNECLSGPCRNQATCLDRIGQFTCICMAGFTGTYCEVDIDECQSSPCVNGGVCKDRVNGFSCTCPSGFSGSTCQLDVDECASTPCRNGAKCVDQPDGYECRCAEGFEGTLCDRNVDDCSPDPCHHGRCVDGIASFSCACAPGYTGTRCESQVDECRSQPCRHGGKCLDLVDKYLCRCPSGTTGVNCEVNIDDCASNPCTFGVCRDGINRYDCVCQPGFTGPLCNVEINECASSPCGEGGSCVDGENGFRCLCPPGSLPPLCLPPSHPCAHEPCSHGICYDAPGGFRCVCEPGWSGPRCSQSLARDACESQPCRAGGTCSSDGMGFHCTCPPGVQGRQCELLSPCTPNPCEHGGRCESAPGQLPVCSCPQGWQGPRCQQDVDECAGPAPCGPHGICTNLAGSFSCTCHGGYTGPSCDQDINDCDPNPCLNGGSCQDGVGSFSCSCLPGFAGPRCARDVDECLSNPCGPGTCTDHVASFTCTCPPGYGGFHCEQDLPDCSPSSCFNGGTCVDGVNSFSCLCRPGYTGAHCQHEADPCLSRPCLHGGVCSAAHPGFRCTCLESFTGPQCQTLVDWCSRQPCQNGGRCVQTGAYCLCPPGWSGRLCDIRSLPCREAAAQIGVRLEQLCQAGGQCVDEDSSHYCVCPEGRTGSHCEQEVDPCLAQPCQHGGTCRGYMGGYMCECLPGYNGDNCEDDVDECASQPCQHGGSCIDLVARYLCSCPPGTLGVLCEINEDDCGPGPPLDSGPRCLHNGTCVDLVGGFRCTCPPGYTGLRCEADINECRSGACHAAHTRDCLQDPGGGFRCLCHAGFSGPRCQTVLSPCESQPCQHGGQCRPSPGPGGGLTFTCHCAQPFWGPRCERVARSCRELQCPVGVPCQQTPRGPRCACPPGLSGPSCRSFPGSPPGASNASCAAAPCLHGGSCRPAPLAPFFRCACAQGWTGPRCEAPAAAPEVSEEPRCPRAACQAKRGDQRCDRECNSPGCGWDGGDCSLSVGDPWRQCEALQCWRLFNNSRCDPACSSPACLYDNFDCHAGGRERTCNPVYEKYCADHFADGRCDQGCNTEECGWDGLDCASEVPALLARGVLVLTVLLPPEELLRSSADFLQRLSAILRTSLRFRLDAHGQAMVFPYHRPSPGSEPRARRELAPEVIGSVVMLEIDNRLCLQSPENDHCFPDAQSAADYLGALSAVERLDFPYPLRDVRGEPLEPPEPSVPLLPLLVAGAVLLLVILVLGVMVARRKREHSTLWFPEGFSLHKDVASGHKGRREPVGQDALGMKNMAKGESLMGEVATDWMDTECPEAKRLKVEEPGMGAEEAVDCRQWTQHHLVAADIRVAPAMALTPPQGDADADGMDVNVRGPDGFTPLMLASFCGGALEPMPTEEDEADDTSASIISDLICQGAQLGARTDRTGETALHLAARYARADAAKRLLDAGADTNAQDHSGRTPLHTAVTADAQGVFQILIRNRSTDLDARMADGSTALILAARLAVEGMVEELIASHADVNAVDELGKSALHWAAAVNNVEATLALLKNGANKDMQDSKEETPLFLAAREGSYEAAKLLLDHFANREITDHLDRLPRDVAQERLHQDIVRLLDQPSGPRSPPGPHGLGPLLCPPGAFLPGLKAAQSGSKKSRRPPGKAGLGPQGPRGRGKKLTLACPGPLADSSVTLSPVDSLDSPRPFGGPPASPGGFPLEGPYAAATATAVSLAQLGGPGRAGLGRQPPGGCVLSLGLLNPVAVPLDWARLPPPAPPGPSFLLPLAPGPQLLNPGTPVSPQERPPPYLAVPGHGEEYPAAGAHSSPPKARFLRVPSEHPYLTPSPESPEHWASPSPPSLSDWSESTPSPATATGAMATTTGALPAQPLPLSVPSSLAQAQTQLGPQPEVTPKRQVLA
Experiment [10] is described as follows: probe aEGFR binding to arrayed compounds – biochemical, biotinylated probe, 635/667 nm fluorescence, primary screen (AID 1097).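 Note: probe is a biotinylated anti-EGFR antibody binding compounds printed on slides; score combines fluorescence near 667 nm and signal to noise of each spot.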 The settings on record: small-molecule microarray, higher = more signal.

Molecules are shown by their SMILES. Active and inactive are the calls of the source.

Take `CC(C)[Si](C#Cc1ccccc1)(O[C@H](c1ccccc1)c1cn(Cc2ccccc2)nn1)C(C)C`: the composite z-score in experiment [1] was 1.02; in experiment [5], 2.04; in experiment [7], -0.195; in experiment [8], 1.08; in [9], 1.01; in [10], -0.133. The z-score in experiment [2] is -1.94 (inactive); in experiment [3] it was -19.9 (active); in [4] it was -2.28 (inactive); in experiment [6], 2.14 (inactive).

Turning to `COCCCNC(=O)[C@@]1(CCC(=O)OC(C)(C)C)N=C(c2ccc(OCCCO)cc2)O[C@H]1c1ccccc1`, the composite z-score in experiment [1] is 1.53; in experiment [5] it was 3.51; in [7] it was 0.0296; in experiment [8] it was 1.56; in [9], 0.275; in experiment [10], 0.0682. Further, the z-score in experiment [2] was 0.241 (inactive); in experiment [3] it was -0.629 (inactive); in [4] it was 0.0716 (inactive); in experiment [6], 1.25 (inactive).

Consider `O=C1O[C@@H](c2ccccc2)[C@@H](c2ccccc2)N2[C@@H](c3ccccc3OCCO)[C@]3(C(=O)Nc4ccc(C#CC5(O)CCCCCC5)cc43)[C@@H](C(=O)N3CCCCCCC3)[C@H]12`, for which the composite z-score in [1] worked out at 1.53; in experiment [5], 5.07; in experiment [7] it was 1.95; in [8], 2.46; in [9] it was 1; in [10], 1.52. The z-score was 0.834 (inactive) in [2], -0.51 (inactive) in experiment [3], 2.57 (inactive) in experiment [4] and 1.23 (inactive) in experiment [6].

Regarding `C=C[C@H](OC)[C@@H](O)c1ccc(OC)c(O)c1`, the composite z-score in experiment [1] is -1.84; in experiment [5], -0.456; in experiment [7], -0.0783; in experiment [8] it was -0.81; in [9], -0.436; in experiment [10], -0.258. For the same molecule, the z-score is 0.0615 (inactive) in experiment [2], 0.242 (inactive) in experiment [3], -0.0251 (inactive) in experiment [4] and -0.0822 (inactive) in experiment [6].

Turning to `Cc1ccc(S[C@]2(C(=O)NCc3ccccc3)CC(=O)N(Cc3ccccc3Cl)[C@@H]2c2ccc(CO)cc2)cc1`, the composite z-score in [1] was 1.17; in [5] it was 2.07; in [7], 0.145; in experiment [8], -0.761; in experiment [9], -0.0303; in experiment [10], -0.258. Also, the z-score in experiment [2] is 0.373 (inactive); in experiment [3], -0.0114 (inactive); in experiment [4], 0.227 (inactive); in experiment [6], -2.31 (inactive).

Take `[N-]=[N+]=NCc1ccccc1[C@H]1OC(c2ccc(OCCCO)cc2)=N[C@@]1(Cc1ccccc1N=[N+]=[N-])C(=O)O`: the composite z-score amounted to 1.57 in experiment [1]; 2.78 in experiment [5]; 0.359 in experiment [7]; 0.145 in [8]; 1.06 in [9]; 0.0783 in experiment [10]. Further, the z-score was -0.467 (inactive) in [2], -4.46 (inactive) in experiment [3], -1.66 (inactive) in experiment [4] and -0.0765 (inactive) in experiment [6].

On to `O=C1N(Cc2ccccc2)c2ccccc2C[C@@]12N=C(c1ccc(OCCCO)cc1)O[C@H]2c1ccccc1`, for which the composite z-score in experiment [1] was 1.55; in [5] it was 3.03; in experiment [7], 0.0686; in experiment [8], 0.591; in experiment [9], 1; in [10] it was -0.178. For the same molecule, the z-score is -0.789 (inactive) in experiment [2], -2.61 (inactive) in experiment [3], 3.55 (inactive) in experiment [4] and -0.788 (inactive) in experiment [6].

On to `CCOC(=O)C1=C[C@@H](C(C)(C)C)N(S(=O)(=O)c2ccc(C)cc2)[C@H]1c1ccc(OC)cc1`, for which the composite z-score in [1] is 1.55; in [5] it was 3.07; in experiment [7], -0.0865; in [8], 1.18; in [9], 1.09; in experiment [10], 0.0301. Moreover, the z-score in experiment [2] is 0.443 (inactive); in experiment [3], 2.17 (inactive); in [4], 1.54 (inactive); in [6], 0.1 (inactive).

Regarding `COC(=O)[C@@]1(Cc2ccc(F)cc2)[C@H]2c3cc(C(=O)N4CCCC4)n(CCSCCO)c3C[C@H]2CN1C(=O)c1ccccc1`, the composite z-score in experiment [1] was -0.665; in experiment [5], 3.54; in experiment [7], 0.314; in [8], -0.906; in experiment [9] it was 0.225; in experiment [10], 0.0726. The z-score in [2] was 0.856 (inactive); in experiment [3], 1.25 (inactive); in experiment [4] it was 0.727 (inactive); in experiment [6], -0.0319 (inactive).

Take `COc1ccc(CCNC(=O)[C@@]2(C)c3ccccc3C(=O)N(Cc3ccc(OC(F)(F)F)cc3)[C@H]2c2ccc(CO)cc2)cc1`: the composite z-score in experiment [1] is 1.55; in experiment [5], 2.25; in experiment [7], -0.403; in experiment [8] it was 1.11; in experiment [9], 0.743; in experiment [10] it was 0.686. Also, the z-score in experiment [2] is -0.219 (inactive); in [3], -0.553 (inactive); in experiment [4], 0.997 (inactive); in experiment [6] it was -0.663 (inactive).

As to `CC(C)c1ccc(NN2C(C(O)C3=C[C@H]4C[C@@H](C3)C4(C)C)C=CC3C(=O)N(c4ccccc4)C(=O)C32)cc1` (stereo not given in full), the composite z-score in experiment [1] was 1.32; in [5], 2.6; in experiment [7] it was 0.363; in [8], 0.501; in experiment [9], 1.08; in experiment [10], 0.114. The z-score in experiment [2] was 0.191 (inactive); in [3] it was -0.0249 (inactive); in experiment [4] it was 0.264 (inactive); in experiment [6], -0.661 (inactive).

With `CC[C@@H](O[Si](C#C[Si](C(C)C)(C(C)C)C(C)C)(C(C)C)C(C)C)c1cn([C@H](C)c2ccccc2)nn1`, the composite z-score is 0.991 in [1]; 0.382 in experiment [5]; -0.148 in [7]; 0.391 in [8]; 0.785 in experiment [9]; -0.0332 in [10]. Further, the z-score in experiment [2] was 0.685 (inactive); in experiment [3] it was 0.0803 (inactive); in experiment [4], 0.529 (inactive); in experiment [6] it was 0.612 (inactive).

As for `Cc1ccc(S[C@]2(C(=O)NCc3ccccc3)CC(=O)N(Cc3ccccc3C(F)(F)F)[C@@H]2c2ccc(CO)cc2I)cc1`, the composite z-score in [1] is 1.3; in experiment [5] it was 1.93; in [7], -0.0593; in experiment [8] it was -0.86; in experiment [9], -0.582; in experiment [10], -0.282. Besides, the z-score in experiment [2] is -1.53 (inactive); in experiment [3], -4.08 (inactive); in [4], 0.899 (inactive); in experiment [6] it was 0.322 (inactive).

As to `COc1ccc([Si](C)(C)[C@H]2[C@H](CCO)O[C@@]3(C(=O)N(Cc4ccccc4)c4ccc(NC(=O)[C@H](C)O)cc43)[C@@H]2C)cc1`, the composite z-score in experiment [1] was 1.44; in experiment [5] it was 2.24; in experiment [7] it was 0.0092; in experiment [8], -0.227; in experiment [9], 0.149; in [10] it was 0.148. Moreover, the z-score was 2.75 (inactive) in experiment [2], 0.215 (inactive) in experiment [3], 5.82 (inactive) in experiment [4] and 0.25 (inactive) in experiment [6].

The values are drawn from PubChem BioAssay.
